# Anthrax LF prot: inhibitors of Bacillus anthracis lethal factor protease | AID 588501 | 0.12% of 360,000 active | P15917 | multiplex microsphere protease cleavage assay, LF | inhibition, % at 10 µM
# DUSP3 inh: blocks human VHR1 dual specificity phosphatase. inhibition, % at 13.3 µM. 0.52% of 290,000 active. recombinant VHR phosphatase, pNPP absorbance; in the data active = inhibition above about 50%
# Target sequence (P51452 whole entry, looked up): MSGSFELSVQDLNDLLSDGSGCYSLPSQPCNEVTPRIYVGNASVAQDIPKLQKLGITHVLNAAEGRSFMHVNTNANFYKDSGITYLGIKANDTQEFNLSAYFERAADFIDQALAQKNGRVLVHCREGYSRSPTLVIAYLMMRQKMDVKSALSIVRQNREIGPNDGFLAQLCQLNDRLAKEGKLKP
# BoNT F protease: inhibitors of Botulinum neurotoxin F light chain protease; Multiplex microsphere protease cleavage assay, flow cytometry; inhibition, % at 10 µM; 0.22% of 360,000 active; AID 588497; in the data active = inhibition above about 35%, passing the limit was not always enough; inconclusive = no clear call, values can overlap the other calls
# BoNT A protease: blocks Botulinum neurotoxin A light chain protease. multiplex microsphere protease substrate cleavage, flow cytometry. inhibition, % at 10 µM. 0.17% of 360,000 active
# Autofluor counter: compound fluorescence in toxin protease inhibitor counterscreen. AID 624483. 3.1% of 360,000 active. compound autofluorescence counterscreen, microsphere flow cytometry; active compounds read high. fluorescence intensity (test concentration not listed); in the data active = fluorescence intensity above about 16000; inconclusive = no clear call, values can overlap the other calls
# MazF activator: increases E. coli MazEF RNase cleavage of RNA. FAM/BHQ RNA-DNA oligo cleavage fluorescence, 5 h. P0AE70. activation, % at 20 µM. 0.32% of 350,000 active; in the data active = activation above about 50%
# Target sequence (P0AE70 whole entry, looked up): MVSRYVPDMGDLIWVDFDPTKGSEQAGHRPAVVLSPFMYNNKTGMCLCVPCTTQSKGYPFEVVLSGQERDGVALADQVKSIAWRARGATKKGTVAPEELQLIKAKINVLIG
# A number is an active result; i = inactive; ? = inconclusive; nt = not tested or not shown. Most compounds without a hit are left out; they make up all but 4.1% or so of the library. Rule as the data show it, unless noted: active = inhibition above about 30%; inconclusive = no clear call, values can overlap the other calls; inactive = below that.
SMILES,Anthrax LF prot,DUSP3 inh,BoNT F protease,BoNT A protease,Autofluor counter,MazF activator
CCOC(=O)C(CC)n1cnc2c(nnn2-c2ccc(OC)cc2)c1=O (configuration not stated),i,i,i,i,17635,i
O=C(Nc1ccc2c(c1)OCO2)N1CCN(c2ccc(F)cc2)CC1,i,57,i,i,i,i
CP(=O)(Nc1ccc(Cl)cc1)c1nc2c(s1)CCCC2 (configuration not stated),i,i,i,i,i,i
Cn1c(N/N=C/c2c[nH]c3ccccc23)nc2ccccc21,i,i,i,i,i,i
Cn1c(=O)[nH]c(=O)c2c1nc(Br)n2CCCSc1nc2ccccc2o1,i,i,i,?,17409,i
COc1ccc2c(c1)Cc1sc(NC(=O)c3cccs3)nc1-2,i,i,i,i,18806,i
CC(=O)c1ccc(OC(=O)COc2ccccc2Cl)cc1,i,i,?,i,32253,i
COC(=O)c1cc(NC(=O)CCc2c(C)nc3ncnn3c2C)cc(C(=O)OC)c1,i,i,i,i,17830,i
Cc1cc2oc(=O)cc(CN3CCCCC3C)c2cc1C(C)C (configuration not stated),i,i,i,i,i,i
CC(C)n1cnc2c(oc3ccccc32)c1=O,i,i,i,i,i,i
Cc1ccccc1Cn1nc(C)c(NC(=O)c2noc3c2CC(C(C)(C)C)CC3)c1C (configuration not stated),i,i,i,i,i,i
CCOC(=O)c1cnc(-c2ccccc2)nc1N1CC(C)OC(C)C1 (configuration not stated),i,i,i,i,i,i
NC(=O)c1sc2nc(-c3cccs3)ccc2c1N,i,i,i,i,i,i
O=c1[nH]cc(C=NNc2ccccc2)c(=O)[nH]1,i,nt,i,i,i,nt
CC(NC(=O)c1ccc2c(c1)OCO2)C1CCCO1 (configuration not stated),i,i,i,i,22158,i
COc1ccc2occ(C(=O)c3coc4ccc(O)c(CN(C)C)c34)c2c1,i,i,i,i,23271,i
CCN(CC)S(=O)(=O)c1ccc(N2CCOCC2)c(NC(=O)C2=COCCO2)c1,i,i,i,i,i,i
CC(=O)c1c(C(C)=O)c(C)n(-c2ccc(O)cc2)c1C,i,i,i,i,21526,i
N#Cc1c2n(c3c(=O)n(Cc4ccccc4)cnc13)CCCC2,i,i,i,i,17920,i
CC(=O)c1cccc(NC(=O)CCc2nnc3ccc(N4CCN(C)CC4)nn23)c1,i,i,i,i,i,i
NC(=O)Cn1c(=O)n(Cc2ccco2)c(=O)c2c3c(sc21)CCCCC3,i,i,i,?,18631,i
Cc1cc(Br)ccc1OCCCCNCCO,i,i,i,i,21727,i
CS(=O)(=O)NCCCNc1ccc(C(F)(F)F)cc1[N+](=O)[O-],i,i,i,i,i,i
Oc1ccc(Cl)cc1C=Nc1ccccc1Br,i,i,i,i,i,i
CC(OC(=O)c1ccccc1NCCO)C(=O)NCC(=O)Nc1ccc(F)c(F)c1F (configuration not stated),i,i,i,i,i,i
SMILES,Anthrax LF prot,DUSP3 inh,BoNT F protease,BoNT A protease,Autofluor counter,MazF activator
CN(C(=O)c1cccc(NC(=O)Cc2ccc(NC(=O)C3CCN(C(=O)c4ccccc4)CC3)cc2)c1)C1CCCCC1,i,nt,i,i,i,i
CSCCC(NC(=O)OCc1ccccc1)NC(=O)OCc1ccccc1,i,nt,i,i,i,nt
CN(C(=O)COC(=O)CNC(=O)c1cccs1)c1c(N)n(Cc2ccccc2)c(=O)[nH]c1=O,i,nt,i,i,i,i
CCC(=O)N(CCC1(C(C)C)CCOC(C)(C)C1)Cc1ccco1 (configuration not stated),i,i,i,i,i,i
CCOc1ccc(S(=O)(=O)N2CCOCC2)cc1NC(=O)CSC(=S)N1CCCC1,i,nt,i,i,i,i
CC(=O)Nc1cccc(-c2ccnc3c2CC(C(=O)Nc2cccc(OC(F)(F)F)c2)O3)c1 (configuration not stated),i,nt,i,i,i,nt
CCOc1ccc(C(=O)NCC(=O)OCCCC(=O)c2ccc(F)cc2)cc1OCC,nt,nt,nt,nt,nt,i
O=C(O)CCN1C(=O)c2ccc(Oc3ccc4c(c3)C(=O)N(CCC(=O)O)C4=O)cc2C1=O,i,i,i,i,19401,i
Cn1c(COc2ccccc2)nnc1SCC(=O)Nc1nnc(C2CC2)s1,i,nt,i,i,i,i
CC(=O)N1N=C(c2ccc3nccnc3c2)CC1c1ccccc1 (configuration not stated),i,i,i,i,20160,i
NNC(=O)c1ccccc1OCCOc1ccccc1,i,55,i,i,i,i
COc1ccc(C)cc1NC(=O)c1ccc(N(C)S(C)(=O)=O)cc1,i,i,i,i,i,i
COc1ccc(/C=C/C(=O)NCCc2nc3ccccc3[nH]2)cc1,i,i,i,i,i,i
O=C1CCCC/C1=C/Nc1ccc2c(c1)OCO2,i,i,i,i,16302,i
O=S(=O)(Nc1ccc(Cc2ccncc2)cc1)c1ccc(Br)s1,i,i,i,i,16939,i
CC(=O)Nc1ccc(C(=O)CSc2cc(C)c3cccc(C)c3n2)cc1,i,i,i,i,i,77.7
c1ccc(OCCNc2nc(NCC3CC3)nc3ccsc23)cc1,i,nt,i,i,i,nt
Cc1ccc(NC(=S)NNC(=O)CCn2cc(C)cn2)cc1,i,i,i,i,20267,i
O=C(Nn1c(C2CCC2)nc2ccccc2c1=O)C1CCC1,i,i,i,i,16974,i
COc1ccccc1N1CCN(C(=O)c2c(-c3c(F)cccc3Cl)noc2C)CC1,i,i,i,i,i,i
COc1ccc(S(=O)(=O)Cc2ccc(C(=O)NCCCN(C)c3ccccc3)o2)cc1,i,i,i,?,22186,i
CCn1nnc(C(=O)O)c1C(=O)O,i,i,i,?,16922,i
O=C(Nc1cc2c3c(c1)CC(=O)N3CCC2)c1ccco1,i,nt,i,i,i,i
CCN(CC)S(=O)(=O)c1cc(C(=O)Oc2ccccc2OC)ccc1OC,i,i,i,i,22741,i
CCN1CCN(CC(=O)c2c[nH]c3ccc(C)cc23)CC1,i,i,i,i,i,i
Cc1nc2ccccc2n1C1CC(=O)N(N(C)C)C1=O (configuration not stated),i,56,i,i,i,i
O=c1c2ccccc2sn1-c1ccc(Cl)cc1Cl,i,nt,i,i,i,i
N#Cc1c(N)nc2c(c1-c1ccncc1)CCCCC2,i,i,i,i,16184,i
